Consider 30 compounds from PubChem BioAssay AID1851 (National Center for Advancing Translational Sciences (NCATS), 2009).

Each structure is given as a SMILES string. Out of some 16,000 compounds screened, about 2,600 (16%) were called active. Not shown: some 20% with an inconclusive outcome. These entries were drawn from the full list. Unmarked numbers belong to inactive results. Calls follow the shape of the dose curve; as a rule, active = well fitted curve in the direction sought with a large enough effect; inconclusive = small, poorly fitted or top-dose-only effect, or effect the other way; inactive = no such curve, though single readings can be large or run the other way. Square brackets hold non-standard residues; d marks the D form. Peptide text beside a SMILES is read from it. * marks the point of attachment. ξ: configuration not given here. Cbz = O=C(OCc1ccccc1)*; OBn = c1ccc(CO*)cc1; ξP = O=C(O)C1CCCN1
% is scaled to controls: 0 for no effect and ±100 for the full control effect.

Cytochrome P450 2D6 (Homo sapiens), sequence (P10635 whole entry, looked up): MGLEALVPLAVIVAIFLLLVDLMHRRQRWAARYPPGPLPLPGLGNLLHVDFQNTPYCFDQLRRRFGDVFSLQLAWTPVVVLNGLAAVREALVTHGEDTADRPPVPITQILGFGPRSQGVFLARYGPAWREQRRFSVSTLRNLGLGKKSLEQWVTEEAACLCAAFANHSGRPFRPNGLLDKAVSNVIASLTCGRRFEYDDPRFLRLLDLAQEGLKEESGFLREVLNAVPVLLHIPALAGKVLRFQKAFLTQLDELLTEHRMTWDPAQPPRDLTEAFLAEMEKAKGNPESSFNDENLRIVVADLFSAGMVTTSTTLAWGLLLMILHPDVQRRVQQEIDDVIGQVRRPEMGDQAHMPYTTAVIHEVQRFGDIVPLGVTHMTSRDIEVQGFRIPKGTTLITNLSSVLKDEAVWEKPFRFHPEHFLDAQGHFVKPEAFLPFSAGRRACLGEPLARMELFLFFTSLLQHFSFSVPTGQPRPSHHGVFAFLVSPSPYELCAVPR

This test concerns the target Cytochrome P450 2D6 (Homo sapiens) (UniProt P10635). Description: Cytochrome panel assay with activity outcomes. Conditions: recombinant CYP, pro-luciferin dealkylation, luminescence, p450-cyp2d6; series mostly up to 57.1 µM; activity, negative = inhibition: at the top concentration.
Consider `COc1ccccc1NC(=O)CCN1C(=O)C2CC=C(Cl)CC2C1=O` (stereo not given), for which the “activity, negative = inhibition” value is 21.9%.
As to `O=C(Nc1nccs1)C1Cc2ccccc2CN1S(=O)(=O)c1ccc(F)cc1` (stereo not given), the concentration at half-maximal activity (AC50) was 12.6 µM (active).
Regarding `CCc1ccccc1N1C(=O)c2cccc3c(N4CCOCC4)c([N+](=O)[O-])cc(c23)C1=O`, the “activity, negative = inhibition” value was 2.74%.
With `O=c1oc(-c2cccs2)nc2ccc(Br)cc12`, the “activity, negative = inhibition” value is -22.6%.
In the case of `O=C(COc1cccc2ccccc12)NNC(=O)c1cccs1`, the “activity, negative = inhibition” value was -20.2%.
Still for that read-out and setting: to `FC(F)(F)c1ccccc1-n1ccnc1` belongs -10.7%.
Still for that read-out and setting: to `COc1cccc(CNc2ccc(F)c(Cl)c2)c1O` belongs -15.3%; to `Nc1nc(N)c2nn(-c3ccc(C(=O)O)cc3)nc2n1`, -6.74% [at 11.4 µM].
As for `c1ccc2c(-c3c[nH]c4ccccc34)c3ccccc3nc2c1`, the AC50 is 10 µM (active). As for `CC(C)Cc1nc(N2CCN(C(=O)c3ccccc3)CC2)c(C#N)c2c1CCC2`, the “activity, negative = inhibition” value is -29.2%.
Consider `COc1ccc(CNc2ncnc3ccc(-c4ccoc4)cc23)c(OC)c1`, for which the half-maximal activity concentration (AC50) was 10 µM (active).
Same read-out and setting: to `CCNc1ncc2nc(-c3cc(F)cc(F)c3)c(=O)n(CCc3ccccc3)c2n1` belongs 15.8 µM (active).
Take `COc1ccc(CCNC[C@H](O)c2ccc(O)cc2)cc1OC`: the “activity, negative = inhibition” value is 0.765%.
Regarding `Cc1nc2cnc(N(C)C)nc2n(Cc2ccc(F)cc2)c1=O`, the “activity, negative = inhibition” value was -8.58%.
For the compound `CCNc1nnc(-c2ccncc2)s1`, the “activity, negative = inhibition” value is -6.69%.
In the case of `CNc1cnn(-c2ccccc2)c(=O)c1Cl`, the “activity, negative = inhibition” value was -1.86%.
Consider `O=C1CC(c2ccc3c(c2)OCO3)Sc2nc3ccccc3n21` (stereo not given), for which the concentration at half-maximal activity (AC50) is 8.91 µM (active).
Take `CC(=O)NCCc1c(Cc2ccccc2)[nH]c2ccccc12`: the “activity, negative = inhibition” value is -11.5%.
Take `Cc1cccc(Cc2c(C)nc3nc(SCC(=O)NCc4ccco4)nn3c2C)c1`: the “activity, negative = inhibition” value is -28.1%.
For the compound `CCCS(=O)(=O)N1CCCC(C(=O)N2CCOCC2)C1` (stereo not given), the “activity, negative = inhibition” value was -6.68%.
Same read-out and setting: to `O=C(CNC(=O)OCc1ccccc1)NCC(=O)N1CCCC1C(=O)OCc1ccccc1` (stereo not drawn) (Cbz-Gly-Gly-[ξP]-OBn) belongs -22.2%.
Consider `CCn1c(=O)c2c(O)cc(=O)oc2c2ccccc21`, for which the “activity, negative = inhibition” value was 9.72%.
Turning to `O=C(c1cnccn1)N1CCC2(CCCN(c3ccccc3)C2)CC1`, the “activity, negative = inhibition” value is -6.98%.
Still for that read-out and setting: the same measure for `NC(N)=N/N=C(\c1ccc(Cl)cc1)C1CC1`: 1.81% [at 11.4 µM].
Still for that read-out and setting: to `Cc1ccc(C(=O)C(OC(=O)COc2ccccc2C)c2ccccc2)cc1` (stereo not given) belongs -11.8%.
For orientation: AC50 means the concentration giving half of the maximal activity seen.
As to `CCCNC(=O)OC[C@@H]1O[C@H](CCON=C(C)C)C=C[C@@H]1Oc1ccc(OC)cc1`, the activity, negative = inhibition was -7.52% [at 11.4 µM].
As to `O=c1onc2n1-c1cc(Br)ccc1OC2`, the “activity, negative = inhibition” value was -11.9%.
For the compound `N#C/C(=C\c1cc([N+](=O)[O-])c(N2CCCCC2)cc1N1CCCCC1)c1nn(-c2ccccc2)c(N)c1C#N`, the “activity, negative = inhibition” value was 27.3%.
Same read-out and setting: to `COc1ccc(NC(=O)c2ccc(C(=O)c3cc(OC)ccc3OC)cc2)cc1` belongs -5.54%; to `CN1CCN(c2ccc([N+](=O)[O-])cc2C(=O)N2CCOCC2)CC1`, 14.8%.
